High-throughput results from PubChem BioAssay.
Shown are actives, neighbours in structure and some others; about 3.5% of the full set was active somewhere.
GPR151 ag: activates the human receptor GPR151; PathHunter beta-arrestin GPR151 cells, luminescence; activation, % at 11.2 µM; hit rate 1% among 650,000; in the data active means activation above about 4.9%
Target sequence (Q8TDV0 whole entry, looked up): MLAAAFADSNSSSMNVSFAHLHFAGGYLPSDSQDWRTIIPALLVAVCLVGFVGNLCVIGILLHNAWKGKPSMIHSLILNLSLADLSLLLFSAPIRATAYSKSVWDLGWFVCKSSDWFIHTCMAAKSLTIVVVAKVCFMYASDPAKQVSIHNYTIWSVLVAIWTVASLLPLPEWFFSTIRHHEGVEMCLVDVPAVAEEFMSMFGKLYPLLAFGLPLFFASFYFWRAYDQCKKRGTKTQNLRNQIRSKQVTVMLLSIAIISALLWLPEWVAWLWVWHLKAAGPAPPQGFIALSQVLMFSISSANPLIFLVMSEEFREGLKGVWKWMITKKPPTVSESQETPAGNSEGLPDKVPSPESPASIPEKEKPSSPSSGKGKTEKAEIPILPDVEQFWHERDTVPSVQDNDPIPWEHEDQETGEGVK
TEAD-YAP block: TEAD-YAP interaction inhibition | HEK-TIYL cells, TEAD-Gal4/YAP UAS-luciferase luminescence | inhibition, % at 9.12 µM | hit rate 1.4% among 640,000 | AID 1259422; in the data active means inhibition above about 32%
FBW7 activator: human FBW7 E3 ligase activation, primary screen; AlphaScreen FBW7–phospho-cyclin E peptide binding, activator screen; hit rate 0.13% among 650,000; AID 1259310; Q969H0; normalized activity (activation), % at 26.1 µM; in the data active means normalized activity above about 1.9%;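 further: purified mutant Fbw7 with reduced substrate affinity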
MITF inh: inhibitors of human MITF. hit rate 0.91% among 650,000. AID 1259374. inhibition, % at 2.6 µM. AlphaScreen MITF homodimerization, bead proximity signal; in the data active means inhibition above about 50%
MITF inh conf: confirmation of human MITF inhibitors; shares compounds with MITF inh; AlphaScreen MITF homodimerization, biotin/His-MITF beads; inhibition, % at 2.6 µM; hit rate 16% among 4,700; AID 1259372;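 active means inhibition above a cutoff derived from the DMSO control wells, cut at about 28% in these data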;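 further: inhibitors lower the bead chemiluminescence by keeping MITF from dimerizing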
AlphaScreen DR: counter-screen: compounds optically interfering with AlphaScreen. shares compounds with MITF inh. AlphaScreen optical interference counterscreen, cell-free. IC50, µM. hit rate 6% among 480; call rule not given here
AS interf ctr: counter-screen: compounds optically interfering with AlphaScreen; inhibition, % at 2.6 µM; LysRS AlphaScreen counterscreen, signal interference, triplicate; hit rate 7.6% among 4,700; shares compounds with MITF inh;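 active means inhibition above a cutoff derived from the DMSO control wells, cut at about 30% in these data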
Hits are given with their value; - = inactive; . = no result shown.

SMILES	GPR151 ag	TEAD-YAP block	FBW7 activator	MITF inh	MITF inh conf	AS interf ctr	others
O=C(O)CCC(=O)N1CCc2cc(S(=O)(=O)NC3CCCCC3)ccc21	-	-	-	-	.	.
NNC(=O)c1ccc(Cl)c(S(=O)(=O)Nc2ccccc2Cl)c1	-	-	-	-	.	.
COc1ccc(S(=O)(=O)Nc2ccc(OCc3ccccc3)cc2)cc1OC	-	-	-	-	.	.
CN(C)CCN(C)Cc1ccc([N+](=O)[O-])cc1	-	-	-	83	-	-
COc1cccc(C2CC(=O)N3CN(c4ccccc4)CSC3=C2C#N)c1 (stereo unspecified)	-	-	-	-	.	.
COc1cc(CNCC(C)C)cc(Cl)c1OC	-	-	-	-	.	.
CCOC(=O)C1=C(C)NC2=C(C(=O)CCC2)C1c1ccc(OCc2ccccc2)c(OC)c1 (stereo unspecified)	-	-	-	-	.	.
Cc1cccc(CN2CCN(S(=O)(=O)c3ccccc3[N+](=O)[O-])CC2)c1	-	-	-	59	45	-	AlphaScreen DR=-
CC(C)NC(=O)/C(C#N)=C/c1ccc(-c2ccc([N+](=O)[O-])cc2Br)o1	-	-	-	72.6	76.6	-	AlphaScreen DR=-
C=CCOc1c(Cl)cc(CNn2nnnc2N)cc1OC	-	-	-	-	.	.
CN1/C(=C/C(=O)C2CCC2)Sc2ccccc21	-	-	-	-	.	.
C(=N\c1nc2ccccc2s1)/Nc1nc2ccccc2s1	-	-	-	52.0	-	-
O=C(Nc1nc(-c2ccc(F)cc2)cs1)c1cc2cc(Br)cc(Br)c2oc1=O	-	-	-	100	-	-
CCOc1cc(CN2CCN(C3CC4CCC3C4)CC2)ccc1OC (stereo unspecified)	-	-	-	69	-	-
CCCCCC(C)(C)NC(=O)CN1CCOCC1	-	-	-	51	-	-
Fc1ccccc1OCCN1CCN(Cc2ccccc2)CC1	-	-	-	73	-	-
O=C(COc1ccc(Cl)cc1)N/N=C/c1ccc(O)c(I)c1	-	-	-	-	.	.
O=C(CSc1ccccc1C(=O)O)Nc1ccnc2ccccc12	-	-	-	-	.	.
CCOc1ccccc1NC(=S)NNC(=O)c1ccccn1	-	-	-	114	117	100
COc1cc(=O)n2c(c1C(=O)N1CCCC(O)C1)CCN(Cc1ccc(C)s1)CC2 (stereo unspecified)	-	-	-	-	.	.
COc1cc(OC)c(OC)cc1CN1CCN(Cc2ccc(SC)cc2)CC1	-	-	-	52.1	-	-
CCC(C)c1ccccc1OCCNCCN(C)C (stereo unspecified)	-	-	-	67	59	-	AlphaScreen DR=-
Cc1cc(C(=O)NC(=S)Nc2ccccc2C(=O)O)ccc1[N+](=O)[O-]	-	-	-	-	.	.
Cc1ccc(-c2cnc(NCc3cccc([N+](=O)[O-])c3)n2C)cc1	-	-	-	65.0	-	-
O=C(O)c1ccc(NC2=C/C(=N/S(=O)(=O)c3cccs3)c3ccccc3C2=O)cc1	-	-	-	-	.	.
SMILES	GPR151 ag	TEAD-YAP block	FBW7 activator	MITF inh	MITF inh conf	AS interf ctr	others
CCCn1c(=NC(=O)C(C)(C)C)c(C(=O)OCC)cc2c(=O)n3ccccc3nc21	-	-	-	-	.	.
O=c1c(=NNc2ccccc2)c(=O)c2ccccc12	-	-	-	-	.	.
COc1ccccc1NC(=O)CC(NCCCN1CCOCC1)C(=O)O (stereo unspecified)	-	-	-	-	.	.
CCc1nc(C)ccc1OCc1nc2ccncc2[nH]1	-	-	-	58	-	-
CCc1ccc(C(=O)NC(C(=O)NCC2CCCO2)C(C)C)cc1 (stereo unspecified)	-	-	-	67	-	-
Cc1cc(C)cc(NC(=O)C2=CCN(S(=O)(=O)c3ccc(F)cc3)CC2)c1	-	-	-	-	.	.
Cc1ccc2c(c1)NC(=O)C(N1CCOCC1)(C(F)(F)F)O2 (stereo unspecified)	-	-	-	59	-	-
Cn1cccc1CN1CCN(Cc2ccco2)CC1	-	-	-	69	-	-
Cn1c(-c2ccc3c(c2)OCO3)cnc1NCc1cccc(F)c1	-	-	-	54.5	-	-
Cc1cc(C)c(C)c(OCCN2CC(C)OC(C)C2)c1 (stereo unspecified)	-	-	-	71	-	-
O=[N+]([O-])c1ccccc1S(=O)(=O)N1CCN(Cc2cccc(F)c2)CC1	-	-	-	56	-	-
COc1ccc(CN2CCN(Cc3ccc(C)cc3)CC2)cc1OC	-	-	-	67	-	-
CCOC(=O)C1(Cc2ccccc2C(F)(F)F)CCN(C(=O)Cc2nonc2C)CC1	-	-	-	-	.	.
CCCNC(=O)COc1ncnc2ccccc12	-	-	-	-	.	.
CCCCN1CC23C=CC(O2)C(C(=O)OCC(C)C)C3C1=O (stereo unspecified)	-	-	-	-	.	.
O=[N+]([O-])c1cccc(CN2CCN(S(=O)(=O)c3ccc4ccccc4c3)CC2)c1	-	-	-	62	-	-
O=C(O)c1ccc(C(=O)O)c(S(=O)(=O)c2ccccc2)c1	-	-	-	-	.	.
COCc1ccc(-c2ccc(OC3CCN(c4nccc(OC)n4)CC3)cc2)cc1	-	-	-	-	.	.
O=C(C1CCCN(Cc2ccncc2)C1)N1CCCCC1 (stereo unspecified)	-	-	-	103.5	-	-
CC1CCCC(N2CCN(Cc3ccc(F)cc3)CC2)C1 (stereo unspecified)	-	-	-	74.3	-	-
Fc1ccc(OCCCn2cncn2)cc1	-	-	-	71	-	-
C=CCNS(=O)(=O)c1ccc(OC)c2ncccc12	-	-	-	-	.	.
CCOC(=O)C1=CN(c2cc(C)cc(C)c2)C=C(C(=O)OCC)C1c1ccccc1F	-	-	-	-	.	.
CN(C)CCOc1ccccc1-c1ccccc1	-	-	-	61.5	-	-
Cc1c(Cl)cccc1NC(=O)CC(NCCCN(C)C)C(=O)O (stereo unspecified)	-	-	-	-	.	.
SMILES	GPR151 ag	TEAD-YAP block	FBW7 activator	MITF inh	MITF inh conf	AS interf ctr	others
O=C(CN1CCCCCC1)Nc1c2c(nc3c1CCC3)CCCC2	-	-	-	58.4	-	-
Cc1cccnc1NCc1ccc(O)c2ncccc12	-	-	-	64	52	91
CCOC(=O)c1c(NC(=O)c2cc(-c3ccccc3C)nc3ccccc23)sc2c1CCCCCC2	-	-	-	69	-	-
CCCCOc1ccc(CONC(=O)COc2ccc(Cl)cc2Cl)cc1	-	-	-	-	.	.
CC(=O)c1ccc(N2CCN(C(=O)CCc3csc4nc(C)cn34)CC2)cc1	-	-	-	-	.	.
COc1ccccc1CN1CCOCC1	-	-	-	58.5	-	-
COc1cc(NC(=O)c2cccc(-c3ccc(N4CCOCC4)nc3)c2)cc(OC)c1OC	-	-	-	-	.	.
COc1cc2c(cc1OC)C(c1cc3cc4c(cc3[nH]c1=O)OCO4)N(C(=O)C1CC1)CC2 (stereo unspecified)	-	-	-	67	-	-
CCCc1oc2cc(O)c(CC)cc2c(=O)c1-c1ccc2c(c1)OCCCO2	-	-	-	-	.	.
C=CCNC(=O)C1CC(=O)N(c2ccccc2)C1 (stereo unspecified)	-	-	-	-	.	.
COc1ccc(C2Nc3ccccc3NC3=C2C(=O)CC(c2ccccc2)C3)cc1OC (stereo unspecified)	-	-	-	57	-	-
O=S(=O)(c1ccc2ccccc2c1)N1CCN(Cc2ccncc2)CC1	-	-	-	79.5	-	-
